Screening results as filed in PubChem BioAssay.
Most compounds without a hit are left out; they make up all but 1.5% or so of the library.
cytoskel mod = modifiers of F-actin cytoskeleton organization, primary screen, imaging, HUVEC, phalloidin staining, high-content imaging. hit rate 0.18% among 91,000. AID 836, 2007. HUVEC TNFa F-actin phalloidin imaging. inhibition, % at 2 µM;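 active = inhibition above the batch mean plus 3 SD and confirmed as a hit by visual image inspection, cut at about 30% in these data, passing the limit was not always enough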
Measles CPE = compounds protecting cells from measles virus cytopathic effect, primary screen, measles RdRp inhibitor project, single point, MLSMR library, absorbance; Measles virus-infected cells, CPE protection; protection (pct of control), % at 4 µM; hit rate 1.5% among 140,000; AID 841, 2007; in the data active = protection mostly above about 24%, no sharp cut-off; inactive = mostly below about 26%
* hit, by the source's call; · = not tested or not shown.

SMILES	cytoskel mod	Measles CPE
Cc1ccc(-c2csc(NC(=O)c3ccc4c(=O)n5c(nc4c3)CCCCC5)n2)cc1	·	55.9*
CC(C)NC(=O)COC(=O)c1cc(Br)ccc1Cl	·	51.6*
Cc1cc2c(ncn2Cc2ccccc2)c([N+](=O)[O-])c1C	·	16.9
Cc1ccc(OCC(O)CNS(=O)(=O)c2ccccc2C(=O)N2CCCCC2)cc1 (stereo unspecified)	43.6*	4.7
Cc1nnc(SCC(=O)Nc2sc3c(c2C(=O)c2ccccc2)CCCC3)s1	·	11.6
CCOC(=O)CN1C(=O)N[C@H](c2ccc(Br)cc2)C(C(C)=O)=C1C	·	9.4
Cc1ccc(OCCOc2ccc(Br)cc2)c([N+](=O)[O-])n1	·	8.6
COc1cc(OC)c(OC)cc1CN1CCN(Cc2cccn2C)CC1	·	15.7
C[N+]1(CCCCCCC(=O)/C=N/O)CCCCCC1	-4.0	32.4*
O=C(COc1ccc(F)cc1Br)NCc1ccccn1	-17.9	16.6
CCCNC(=O)c1c(N)n(-c2cccc(OC)c2)c2nc3ccccc3nc12	0.6	8.1
CCOC(CNc1c([N+](=O)[O-])c(=O)n(C)c(=O)n1C)OCC	·	4.3
CCOC(=O)NC(NCCc1ccccc1)(C(F)(F)F)C(F)(F)F	3.1	1.3
CC1(C)Cc2ccccc2-c2nnc(C(F)(F)F)n21	·	40.6*
O=C(O)CSc1ncnc2c1oc1ccccc12	·	27.3*
O=C(O)/C(=C\c1ccco1)NC(=O)c1ccccc1	·	30.1*
CCCCn1c(SCC(=O)Nc2nnc(CC)s2)nc2ccccc2c1=O	·	32.5*
COCC(=O)Nc1nc(-c2ccc(C)cc2)c(C)s1	-1.9	7.5
COc1cc(/C=N/n2nnnc2Nc2ccccc2)cc(OC)c1OC	·	5.5
CNC(=S)NC1CC2CCCC(C1)N2Cc1ccco1 (stereo unspecified)	-24.5	26.8
COc1cccc(CNC(=O)CCS(=O)(=O)c2cccs2)c1	-0.7	2.7
O=C1CCC/C(=N\NC(=O)c2ccc(COc3cccc4cccnc34)cc2)C1	·	4.2
CCc1ccc(Nc2nnc(SC3CCOC3=O)s2)cc1 (stereo unspecified)	·	22.7
CCN1CCc2c(sc3c2c(NCc2ccco2)nc2nnnn23)C1	·	35.4*
CC(C)(C)SCCNC(=O)CSc1ccccc1	-11.1	·
SMILES	cytoskel mod	Measles CPE
O=c1c(-c2ccnn2-c2ccc(F)cc2)cnc2n1CCS2	-13.4	10.8
CCOC(=O)c1ccc(NC(=O)CC2S/C(=N/N=C/c3c[nH]c4ccccc34)NC2=O)cc1 (stereo unspecified)	·	27.6*
CCOC(=O)c1[nH]c2ccc(OC)cc2c1NC(=S)N1CCN(c2cccc(Cl)c2)CC1	·	10.4
CCOc1ccc(C(=O)CC(=O)C(=O)NCCc2ccc(OC)c(OC)c2)cc1	·	37.9*
CC(OC(=O)c1nn(C(C)C)c(=O)c2ccccc12)C(=O)Nc1ncc(Cl)cc1Cl (stereo unspecified)	·	1.5
CCCN1C(=O)/C(=N\OCC(=O)Nc2ccc(C(C)C)cc2)c2ccccc21	·	4.7
Cc1ccc(S(=O)(=O)Nc2cc3c(C(=O)Nc4ccccc4)c(C)oc3c3ccccc23)cc1	·	12.6
COc1ccc(-n2cnnc2SCC(=O)Nc2cccc(S(=O)(=O)N3CCCCC3)c2)cc1	·	1.5
CN1C(=S)N(c2ccccc2)C(=O)/C1=C/c1ccco1	·	31.7
CC(C)CNC(=O)c1ccccc1NC(=O)/C=C/c1cccc([N+](=O)[O-])c1	·	4.9
CCNc1nc(CSc2ccccc2)nc2sc(C)c(C)c12	·	3.5
COc1ccc(/C=C/C(=O)Nc2nc(C)c(C(=O)N(C)C)s2)cc1OC	·	12.7
COc1ccc(/C=C2/N=C(SCC(=O)Nc3cc(C)on3)N(c3ccccc3)C2=O)cc1	·	11.4
COc1ccc(C(=O)C(OC(=O)CNC(=O)c2ccco2)c2ccccc2)cc1 (stereo unspecified)	7.4	53.1*
C/C(=N\NC(=O)c1ccn(C)n1)c1cccc(NC(=O)c2ccncc2)c1	·	14.1
O=C1C=C(c2ccccc2)OC(=O)C1C(=O)c1ccccc1 (stereo unspecified)	3.1	27.2*
Cc1nn(-c2ccccc2)c(C)c1/C=N/O	16.6	18.5
CC(C)c1ccc(C(=O)NNC(=O)C2CC=CCC2C(=O)O)cc1 (stereo unspecified)	·	28.7*
Cn1nnnc1SCC(=O)Nc1cc(C(C)(C)C)nn1-c1ccccc1	-63.4	2.0
C/C(O)=C\c1nc2ccccc2oc1=O	-19.5	27.8*
FC(F)(F)c1ccc(Oc2ccc3ccccc3c2Br)nc1	·	13.5
CCN(Cc1ccccc1)C(=O)Cn1cnc2c1c(=O)n(C)c(=O)n2C	14.7	8.7
Cc1cc2oc(=O)cc(CN3CCN(S(=O)(=O)c4cccs4)CC3)c2cc1C	·	19.8
Cn1cnnc1SCC(=O)Nc1sc2c(c1C#N)CCCCC2	-15.1	32.1*
CCC(C)(C)n1nnnc1CN1CCN(C(c2ccccc2)c2ccccc2)CC1	8.5	5.2
SMILES	cytoskel mod	Measles CPE
CCn1ccnc1C(O)c1cccc(OC)c1 (stereo unspecified)	63.6*	3.9
Cc1cc(NC(=O)C(=O)NCCN2CCN(C(=O)c3cccs3)CC2)ccc1Br	34.4*	15.6
Cc1cc(Nc2ccccc2)n(C(=O)c2ccc(Cl)cc2)n1	15.3	43.6*
C/C(=N\NC(=O)CC1N=C(Cc2ccccc2)NNC1=O)c1ccc(C)cc1 (stereo unspecified)	-17.2	4.8
O=C(CCC(=O)N1CCc2ccccc21)N1CCc2ccccc21	21.0	·
Cc1oc(-c2ccccc2Cl)nc1CSc1nc2c(c(=O)[nH]1)CCC2	·	6.8
CN(C)S(=O)(=O)c1cc(NC(=O)COC(=O)CCSc2ccc(Cl)cc2)ccc1Cl	·	14.2
Cc1ccnc2nc(C(=O)OCC(=O)NCCc3ccccc3)nn12	·	3.2
COc1ccc(/C=N/NC(=O)CC2N=C(Cc3ccccc3)NNC2=O)cc1OC (stereo unspecified)	·	27.8*
C/C(=N\Nc1nc(-c2cc(C)ccc2C)cs1)c1cc2c(ccc3ccccc32)oc1=O	·	8.8
COCCN(C(=O)Cc1cccs1)C(C(=O)NCc1ccc(OC)cc1)c1ccc(OC)cc1 (stereo unspecified)	·	39.8*
CCN(CC)c1ccc2cc(C(C)=O)c(=O)oc2c1	-2.4	43.4*
COCCCNC(=O)C1CCCN(S(C)(=O)=O)C1 (stereo unspecified)	·	11.9
O=C1CC(N2CCCN(C3CC(=O)N(c4ccc(F)cc4)C3=O)CC2)C(=O)N1c1ccc(F)cc1 (stereo unspecified)	-3.5	55.4*
COC12NC(=O)N(C)C1(OC)C(=O)N(C)C(=O)N2C (stereo unspecified)	·	5.4
COC(=O)/C(=C/c1ccco1)NC(=O)c1ccccc1	·	7.0
CCN(CC)S(=O)(=O)c1ccc(N2CCOCC2)c(NC(=O)c2c3c(nc4ccccc24)CCC3)c1	·	6.5
CCCOc1ccc(NC(=O)CC2C(=O)N(Cc3ccccc3)C(=S)N2Cc2cccs2)cc1 (stereo unspecified)	·	9.8
CCCCCCCCCCCCCCCC[n+]1cccc2ccccc21	·	5.0
Cc1ccc(C(=O)CSc2cnc3ccccc3n2)cc1C	·	11.5
